Assay results from the supplement of paper PMC10127200.
Where a name gives a salt, the structure may show the parent alone.

How the values were obtained:
Test in all cases: Euclidean distance of Cell Painting phenotypic profile (signed KS, 77 features) to DMSO centroid (dimensionless distance); 5 or 10 uM (library dependent); higher = stronger phenotypic change vs DMSO (phenoactivity)
Settings in all cases: 48 h
786-O = test system: 786-O
Outline: (§1)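 Stained cells were imaged confocally at 20X with 9 fields per well, after 48 h of exposure to library compounds at 10 or 5 uM (set by library; 0.1% DMSO final). The cells were five cancer lines and a healthy fibroblast line. From the images, Harmony extracted 77 features, each expressed as a signed Kolmogorov-Smirnov statistic relative to same-plate vehicle wells. Phenoactivity is measured as Euclidean distance to the median vehicle profile, using plate-position-corrected, correlation-weighted profiles averaged across replicates at the top dose.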

A549 = test system: A549
Outline: as §1

DU145 = test system: DU145
Outline: as §1

FB = test system: FB
Outline: as §1

HEPG2 = test system: HEPG2
Outline: as §1

OVCAR4 = test system: OVCAR4
Outline: as §1

| SMILES | Euclidean distance (786-O) | Euclidean distance (A549) | Euclidean distance (DU145) | Euclidean distance (FB) | Euclidean distance (HEPG2) | Euclidean distance (OVCAR4) |
| --- | --- | --- | --- | --- | --- | --- |
| CCOC(=O)[C@H](CCc1ccccc1)N[C@@H](C)C(=O)N1[C@H](C(=O)O)C[C@H]2CCCC[C@@H]21 [Trandolapril] | 1.34 | 0.478 | 0.864 | 0.819 | 0.562 | 0.99 |
| COc1ccc(CN(CCN(C)C)c2ncccn2)cc1 [Thonzylamine] | 1.16 | 1.66 | 1.32 | 1.44 | 0.672 | 1.89 |
| NCc1ccc(S(N)(=O)=O)cc1 [Mafenide Acetate] | 0.874 | 0.744 | 1.24 | 1.07 | 0.456 | 0.942 |
| Cc1nc2c([nH]1)-c1ccccc1N(C(=O)c1ccc(NC(=O)c3ccccc3-c3ccccc3)cc1)CC2 [Conivaptan HCl] | 1.3 | 1.1 | 1.42 | 1.28 | 1.72 | 1.57 |
| COc1c2occc2c(OC)c2c(=O)cc(C)oc12 [Khellin] | 1.37 | 0.619 | 0.84 | 0.769 | 1.17 | 0.887 |
| O=c1c(-c2ccc(O)cc2)coc2cc(O)cc(O)c12 [Genistein] | 1.75 | 1.52 | 1.14 | 1.28 | 0.498 | 1.13 |
| CC[C@@H]1C(=O)N(C)c2cnc(Nc3ccc(C(=O)N[C@H]4CC[C@H](N5CCN(CC6CC6)CC5)CC4)cc3OC)nc2N1C(C)C [Volasertib (BI 6727)] | 4.44 | 4.28 | 4.03 | 5.55 | 3.66 | 4.01 |
| COc1cc(/C=C/C(=O)CC(=O)/C=C/c2ccc(O)c(OC)c2)ccc1O [Curcumin] | 1.77 | 2.12 | 1.22 | 3.06 | 2.02 | 1.2 |
| S=c1nc[nH]c2nc[nH]c12 [6-Mercaptopurine (6-MP) Monohydrate] | 1.29 | 0.49 | 0.673 | 0.989 | 1.81 | 0.591 |
| COc1ccc2c(c1)C(=O)N(CCc1ccc(S(=O)(=O)NC(=O)NC3CCCCC3)cc1)C(=O)C2(C)C [Gliquidone] | 1.02 | 0.773 | 1.03 | 1.06 | 3.11 | 0.973 |
| O=S(=O)(O)CCS [Mesna] | 0.758 | 0.755 | 0.968 | 0.772 | 2.1 | 1.22 |
| CNCCCN1c2ccccc2CCc2ccccc21 [Desipramine Hydrochloride] | 0.817 | 1.07 | 1.11 | 1.73 | 1.43 | 1.25 |
| Cc1cc2ncnn2cc1Nc1ncc2c(n1)n(C1CCOCC1)c(=O)n2C | 1.35 | 1.07 | 1.33 | 1.79 | 0.714 | 0.718 |
| CC(=O)N1CCN(c2ccc(OCC3COC(Cn4ccnc4)(c4ccc(Cl)cc4Cl)O3)cc2)CC1 (centres undefined) [Ketoconazole] | 1.55 | 0.896 | 2.29 | 0.789 | 0.391 | 0.644 |
| C=CC(=O)Nc1cc(Nc2nccc(-c3cn(C)c4ccccc34)n2)c(OC)cc1N(C)CCN(C)C [Osimertinib mesylate] | 4.85 | 4.05 | 2.93 | 5.59 | 5.06 | 4.46 |
| CN1CCC(=C2c3ccccc3CCn3c(C=O)cnc32)CC1 [Alcaftadine] | 1.07 | 0.581 | 1.26 | 1.66 | 0.597 | 1.22 |
| Cc1ccc(-c2ccc(C)cn2)nc1 [Abametapir] | 1.7 | 1.07 | 0.964 | 1.34 | 1.61 | 0.964 |
| CN1CCN(C(=O)c2cc3cc(Cl)ccc3[nH]2)CC1 | 1.14 | 0.827 | 0.611 | 0.998 | 0.507 | 1.17 |
| CCS(=O)(=O)N1CC(CC#N)(n2cc(-c3ncnc4[nH]ccc34)cn2)C1 [Baricitinib phosphate] | 1.75 | 0.985 | 1.99 | 1.55 | 0.776 | 0.981 |
| COc1ccccc1[C@H](Cn1c(=O)n(C(C)(C)C(=O)O)c(=O)c2c(C)c(-c3ncco3)sc21)OC1CCOCC1 [Firsocostat (GS-0976)] | 0.952 | 0.95 | 1.31 | 1.74 | 1.31 | 1.15 |
| C/C=C\c1ccc(OC)cc1 [cis-Anethole] | 0.571 | 0.784 | 0.864 | 0.765 | 0.671 | 1.2 |
| CC(=O)OCC(=O)[C@@]12OC(C)(C)O[C@@H]1C[C@H]1[C@@H]3C[C@H](F)C4=CC(=O)C=C[C@]4(C)[C@@]3(F)[C@@H](O)C[C@@]12C [Fluocinonide] | 1.34 | 2.13 | 2.47 | 1.51 | 0.846 | 1.99 |
| CC(C)c1ccc(NC(=O)Cn2cnc3c2c(=O)n(C)c(=O)n3C)cc1 | 1.03 | 1.06 | 1.22 | 0.919 | 0.953 | 1.16 |
| CN(C)C(=O)c1ccc(S(=O)(=O)c2ccc(NC(=O)[C@@](C)(O)C(F)(F)F)c(Cl)c2)cc1 | 0.701 | 1.81 | 0.801 | 0.955 | 2 | 0.57 |
